Test results: ChEMBL document CHEMBL3433997, “St. Jude Leishmania screening dataset” (2016)

Key:
Type in all cases: functional
[1] = target: Solute carrier family 2, facilitated glucose transporter member 1 (Homo sapiens) (UniProt P11166); assay: ST_JUDE_LEISH: Cytotoxicity at 2uM final concentration against transgenic Leishmania Mexicana promastigotes LmGLUT1 that are glucose transport deficient and complemented with the human glucose transporter GLUT1. Activity is measured by DNA content using SYBR green in vitro
Chain of Solute carrier family 2, facilitated glucose transporter member 1 (Homo sapiens) (P11166 whole entry): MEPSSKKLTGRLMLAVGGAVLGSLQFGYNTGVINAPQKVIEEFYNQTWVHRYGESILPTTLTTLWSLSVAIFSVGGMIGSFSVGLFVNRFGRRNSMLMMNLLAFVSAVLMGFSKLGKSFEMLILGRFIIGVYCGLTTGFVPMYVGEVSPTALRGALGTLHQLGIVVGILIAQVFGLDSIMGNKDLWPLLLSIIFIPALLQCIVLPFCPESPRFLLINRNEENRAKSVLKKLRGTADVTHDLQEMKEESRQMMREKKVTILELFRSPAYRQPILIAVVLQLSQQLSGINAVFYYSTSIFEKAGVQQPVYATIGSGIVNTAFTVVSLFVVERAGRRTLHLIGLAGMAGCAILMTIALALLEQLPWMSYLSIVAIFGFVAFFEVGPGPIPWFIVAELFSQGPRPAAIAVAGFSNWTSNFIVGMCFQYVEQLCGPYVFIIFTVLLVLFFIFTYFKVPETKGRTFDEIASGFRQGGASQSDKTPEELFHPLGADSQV

[2] = target: Hexose transporter 1 (Plasmodium falciparum) (UniProt O97467); assay: ST_JUDE_LEISH: Cytotoxicity at 2uM final concentration against transgenic Leishmania Mexicana promastigotes LmPfHT that are glucose transport deficient and complemented with the Plasmodium falciparum hexose transporter. Activity is measured by DNA content using SYBR green in vitro
[3] = target: Glucose transporter (Leishmania mexicana) (UniProt O61059); assay: ST_JUDE_LEISH: Cytotoxicity at 2uM final concentration against transgenic Leishmania Mexicana promastigotes LmGT2 that are glucose transport deficient and complemented with the L. Mexicana glucose transporter 2. Activity is measured by DNA content using SYBR green in vitro

Structure (SMILES) | inhibition [1] | inhibition [2] | inhibition [3]
Cc1nc(-c2nc(NCc3ccncc3)ncc2-c2ccsc2)sc1C | -1.32% | -0.89% | 0.31%
CC(C)(C)c1ccc(CNC(=O)c2ccc(-c3nc4cc(C(C)(C)C)ccc4[nH]3)cc2)cc1 | 4.41% | 4.23% | 1.77%
COc1cc(CN2CCC(N3CCc4cc(NC(=O)c5cc(C)on5)ccc43)C2)ccc1F (stereo not drawn) | 2.18% | 2.25% | 3.34%
Cc1ncccc1C(=O)Nc1cccc(-c2cccc(-c3nc4cc(C(F)(F)F)ccc4[nH]3)c2)c1 | 0.73% | 1.25% | -2.48%
O=C(Nc1ccc(Cl)cc1)N[C@H]1CCN(CCCCCNC(=O)C2CC2c2ccc(Cl)c(Cl)c2)C1 (stereo partly drawn) | 8.91% | 6.32% | 8.02%
CC(=O)Nc1ccc(OCCN(Cc2ccccc2OC(F)(F)F)c2ccc(C(F)(F)F)c(C#N)c2)c(Cl)c1 | 2.43% | 2.88% | 4.14%
c1cc(Nc2nccc(-c3cnn4ncccc34)n2)cc(-c2cnco2)c1 | 35.9% | 45.8% | 63.1%
COc1ccc(C2CCN(CCCCNC(=O)c3ccc(NC(=O)c4ccc(Cl)cc4)cc3)C2)c(OC)c1 (stereo not drawn) | -0.08% | 0.01% | 0.7%
FC(F)(F)c1ccc2[nH]c(-c3cccc(-c4cccc(CNCCN5CCNCC5)c4)c3)nc2c1 | -0.06% | 3.11% | 1.99%
Cc1ccc(N2C(N)=NC(N)=NC2(C)C)cc1 | 2.52% | 2.98% | 2.39%
O=C(Nc1cccc(-c2cccc(-c3nc4cc(F)ccc4[nH]3)c2)c1)Nc1ccc2c(c1)OCO2 | 1.84% | 4.87% | -1.13%
CC(Cc1ccc(NC(=O)c2ccc(CNCCc3ccccc3)cc2)cc1)NCCc1cccc(Cl)c1 (stereo not drawn) | 68.9% | 36% | 4.52%
O=[N+]([O-])c1cccc(S(=O)(=O)N2CCN(CC(O)COc3ccc(-c4ccccc4)cc3)CC2)c1 (stereo not drawn) | 1.04% | 1.75% | 4.46%
CC(C)(C)NCC(O)COc1ccc(Cl)cc1C1=NNC(=O)CC1 (stereo not drawn) | 1.53% | 1.45% | 0.82%
O=C(c1ccc(Cl)cc1)N1CCCC(C(=O)N(Cc2nnc(-c3ccccc3Cl)o2)C2CC2)C1 (stereo not drawn) | 0.11% | 1.56% | -0.04%
CN(C)CCCNCc1ccc(-c2ccc(F)c(Cl)c2)o1 | -0.74% | 0.82% | -0.76%
COc1cc(C2=NN(S(=O)(=O)c3c(C)cc(C)cc3C)CCCC2)ccc1Cl | 4.03% | 3.46% | 3.33%
O=C1COc2ccc(CNC3CCC(O)(CCc4ccnc5cc6c(cc45)OCCO6)CC3)nc2N1 (stereo not drawn) | 3.59% | 3.14% | 2.8%

Structure (SMILES) | inhibition [1] | inhibition [2] | inhibition [3]
O=C(NCCCN1CCC(N2CCCCC2)CC1)c1ccc(N2CCOc3ccccc32)s1 | 1.25% | 0.98% | 3.19%
CCOc1c(CNCCCNc2cc(O)c3ccccc3n2)cc(I)cc1OC | -0.3% | -1.22% | 1.41%
CCCN(CCC)CCCN(CCCN(CCC)CCC)c1cc(C)nc(Nc2ccc3cc(Br)ccc3c2)n1 | 50.9% | 35.1% | 37.8%
Cn1nc(-c2ccc(CNC3CCc4ccccc43)cc2)c2cnc(NCCN3CCCC3)nc21 (stereo not drawn) | 2.93% | 3.09% | 0.03%
CN(c1ccc2c(c1)nc(NCc1ccccc1)n2C)c1ccnc(Nc2ccc(CS(C)(=O)=O)cc2)n1 | 4.69% | 1.86% | 3.22%
CCCCCCCN(Cc1ccc(OC(C)(C)C(=O)OCC)cc1)C(=O)Nc1ccccc1OCC | -0.85% | -1.76% | -2.13%
CCc1cn2c3c(cc(C(=O)N[C@@H](Cc4ccccc4)[C@H](O)CNC4CCCCC4)cc13)N(C)S(=O)(=O)C2 | 2.09% | 2.23% | 2.69%
O=C(/C=C/c1ccccc1Cl)NC1CCC(CN2CCC(c3c[nH]c4ccncc34)CC2)CC1 (stereo not drawn) | -0.19% | 0.35% | 1.34%
Cc1cc(N[C@@H](CC(C)C)C(=O)NCc2cccs2)nc(NCCc2ccccc2)n1 | 7.7% | 5.79% | 5.49%
Cc1cc(NC(=O)Nc2ccc(N(C)C)cc2)c2cc(Cl)ccc2n1 | 1.15% | 0.69% | 0.88%
CS(=O)(=O)N1CC2(CCN(CCC(NC(=O)Nc3ccccc3)c3ccc(Cl)c(Cl)c3)CC2)c2ccccc21 (stereo not drawn) | 3.59% | 3.17% | 3.05%
Cc1cccc2nc(-c3ccc(-c4ccc(CN5CCN(c6ccncc6)CC5)cc4)cc3)[nH]c12 | 33.3% | 29.1% | 13.4%
OC[C@H]1CCCN1CC#Cc1cc2c(Nc3ccc(OCc4cccc(F)c4)c(Cl)c3)ncnc2s1 | 3.54% | 3.56% | 2.65%
COc1ccc(NC(=O)[C@H](CC(C)C)Nc2cc(C)nc(Nc3ccccc3)n2)cc1 | 19.2% | 15.8% | 14.9%
O=C(/C=C/c1ccc(Cl)c(Cl)c1)NCCCCCN1CCCC(C(=O)Nc2ccc(F)c(Cl)c2)C1 (stereo not drawn) | 3.02% | 5.25% | 4.87%
CC(=O)OCCN1C(=O)c2ccc3c4c(ccc(c24)C1=O)C(=O)N(CCOC(C)=O)C3=O | 3.05% | 2.04% | 0.78%
COc1ccc(CNCc2ccc(-c3cccc(-c4nc5cc(C(F)(F)F)ccc5[nH]4)c3)cc2)cc1 | -1.07% | -0.35% | -2.33%
CCCNCc1ccc(-c2ccc(CN(CCOC)C(=O)c3cscn3)cc2)nc1 | 1.92% | 1.83% | 2.19%
